Source: the supplement of paper PMC6953052
Where “and” joins values, the source holds several entries; their conditions need not be identical. Equal entries are not always repeated. ± gives the standard deviation of the averaged measurements. The full ranking holds about 1,700 compounds; the median of “fraction of GFP-LC3-positive cells (≥5 vesicles/cell)” is about 0.058, and the highest 2% start at about 0.59. For the sample, the highest values were picked, then their nearest neighbours and some compounds at random.

system: CbCln3 +/+ GFP-LC3 cerebellar neuronal cells; assay: fraction of GFP-LC3-positive cells (≥5 vesicles/cell); higher = more autophagosome accumulation
How it was run: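 Values are the duplicate-averaged fraction of cells passing a GFP-LC3 vesicle cutoff, counted per cell in CellProfiler with out-of-focus images excluded. That cutoff is 5 or more vesicles. Wild-type or mutant CbCln3 cerebellar cells stably expressing GFP-LC3 (2 × 10^3/well, 384-well) were given ~50 nL compound in DMSO by pin transfer for 24 h at 33 °C, then fixed in 3.2% PFA and imaged at 10×, three fields per well.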

In order of falling “fraction of GFP-LC3-positive cells” value:
1. COc1cc2nc(N3CCN(C(=O)c4ccco4)CC3)nc(N)c2cc1OC [prazocin]  0.899
2. Cn1cc(C2=C(c3cn(CCCSC(=N)N)c4ccccc34)C(=O)NC2=O)c2ccccc21  0.845 ± 0.071
3. COc1cc(/C=C/C(=O)N2CCC=CC2=O)cc(OC)c1OC [Piperlongumine]  0.781
4. Nc1ncn(C2O[C@H](CO)[C@@H](O)[C@H]2O)c(=O)n1 (stereo partly drawn) [Azacytidine-5]  0.745
5. CC(C)=CC[C@@H](O)C1=CC(=O)c2c(O)ccc(O)c2C1=O [Shikonin]  0.7
6. CCCC[C@@H](C)/C=C(C)/C=C(\C)C(=O)NC1=C[C@@](O)(/C=C/C=C/C=C/C(=O)NC2=C(O)CCC2=O)[C@@H]2O[C@@H]2C1=O [manumycin A]  0.695
7. CC[C@]1(O)C[C@@H]2CN(CCc3c([nH]c4ccccc34)[C@@](C(=O)OC)(c3cc4c(cc3OC)N(C)[C@H]3[C@@](O)(C(=O)OC)[C@H](OC(C)=O)[C@]5(CC)C=CCN6CC[C@]43[C@@H]65)C2)C1.O=S(=O)(O)O [vinblastine]  0.691
8. CCN(CC)C(=S)SSC(=S)N(CC)CC [Disulfiram]  0.687
9. CC(=O)O[C@H]1C(=O)[C@@]2(C)[C@H]([C@H](OC(=O)c3ccccc3)[C@]3(O)C[C@H](OC(=O)[C@H](O)[C@@H](NC(=O)c4ccccc4)c4ccccc4)C(C)=C1C3(C)C)[C@]1(OC(C)=O)CO[C@@H]1C[C@@H]2O [Paclitaxel]  0.642
10. CC(=O)O[C@H]1C(=O)[C@@]2(C)C([C@H](OC(=O)c3ccccc3)[C@]3(O)C[C@H](OC(=O)[C@H](O)[C@@H](NC(=O)c4ccccc4)c4ccccc4)C(C)=C1C3(C)C)[C@]1(OC(C)=O)CO[C@@H]1C[C@@H]2O (stereo partly drawn) [taxol =paclitaxel]  0.536
11. CC[C@H](C)C(=O)O[C@H]1C[C@@H](C)C=C2C=C[C@H](C)[C@H](CC[C@@H]3C[C@@H](O)CC(=O)O3)[C@H]21 [Mevinolin (lovastatin)]  0.203
12. COC1=CC(=O)C[C@@H](C)[C@]12Oc1c(Cl)c(OC)cc(OC)c1C2=O [Griseofulvin]  0.172
13. COc1cc2nc(N3CCN(C(=O)c4ccco4)CC3)nc(N)c2cc1OC.Cl [Prazosin hydrochloride]  0.156
14. CC(COc1ccccc1)N(CCCl)Cc1ccccc1.Cl (stereo not drawn) [Phenoxybenzamine hydrochloride]  0.139
15. COC(=O)[C@H]1[C@H]2C[C@@H]3c4[nH]c5cc(OC)ccc5c4CCN3C[C@H]2C[C@@H](OC(=O)/C=C/c2cc(OC)c(OC)c(OC)c2)[C@@H]1OC [Rescinnamin]  0.134
16. Nc1nc(S)c2ncn([C@@H]3O[C@H](CO)[C@@H](O)[C@H]3O)c2n1 [Thioguanosine]  0.131
17. Cc1cc(C(C)(C)C)cc(C)c1CC1=NCCN1.Cl [Xylometazoline hydrochloride]  0.0933
18. COc1ccc2c(c1OC)C(=O)O[C@@H]2[C@H]1c2c(cc3c(c2OC)OCO3)CCN1C [Noscapine]  0.0895
19. CC(=O)OCC(=O)[C@@]1(OC(C)=O)[C@@H](C)C[C@H]2[C@@H]3C[C@H](F)C4=CC(=O)C=C[C@]4(C)[C@@]3(F)[C@@H](O)C[C@@]21C [Diflorasone Diacetate]  0.085
20. O=C(O)c1cc(N(Cc2ccccc2O)Cc2cc(O)ccc2O)ccc1O [Lavendustin A]  0.0834
21. Nc1ccc(C(=O)NCC(=O)O)cc1 [Aminohippuric acid]  0.0809
22. COc1ccc(Cl)cc1C(=O)NCCc1ccc(S(=O)(=O)NC(=O)NC2CCCCC2)cc1  0.0797
23. CCCCCCCCCCCCCCCCC(=O)O [Heptadecanoic acid]  0.0793
24. COc1ccc2cc1Oc1ccc(cc1)C[C@H]1c3cc(c(OC)cc3CCN1C)Oc1c(OC)c(OC)cc3c1[C@H](C2)N(C)CC3 [Tetrandrine]  0.0783
25. O=C(O)CCC(=O)c1ccc(-c2ccccc2)cc1 [Fenbufen]  0.0751
26. C[C@@H](N)[C@H]1CC[C@H](C(=O)Nc2ccncc2)CC1  0.074
27. Cc1ncc(C[n+]2csc(CCO)c2C)c(N)n1.Cl.[Cl-] [Thiamine hydrochloride]  0.0725
28. CCCCC/C=C/C/C=C/CCCCCCCCCCCC(=O)O [13(Z),16(Z)-Docosadienoic acid]  0.0709
29. C[N+](C)(C)CCOC(N)=O.[Cl-] [Carbachol]  0.0698
30. CC/C=C\C/C=C\C/C=C\C/C=C\C/C=C\CCCC(=O)O [Eicosapentaenoic acid (20:5 n-3)]  0.0669
31. Cc1ccsc1/C=C/C1=NCCCN1C.O=C(O)C(O)C(O)C(=O)O [Morantel tartrate]  0.0668
32. C[C@@H](O)[C@H]1C(=O)N2C(C(=O)O)=C(S[C@@H]3CN[C@H](C(=O)N(C)C)C3)[C@H](C)[C@H]12 [Meropenem]  0.0612
33. C1COC(NC(C2CC2)C2CC2)=N1.C1COC(NC(C2CC2)C2CC2)=N1.O=C(O)/C=C/C(=O)O [Rilmenidine hemifumarate]  0.0609
34. Cc1cc(CC(=O)[O-])n(C)c1C(=O)c1ccc(Cl)cc1.[Na+] [Zomepirac sodium salt]  0.0585
35. Cc1cnc(C(=O)NCCc2ccc(S(=O)(=O)NC(=O)NC3CCCCC3)cc2)cn1 [Glipizide]  0.057
36. C=C(C)[C@@H]1CC[C@]2(C(=O)O)CC[C@]3(C)[C@H](CC[C@@H]4[C@@]5(C)CC[C@H](O)C(C)(C)[C@@H]5CC[C@]43C)[C@@H]12 [Betulinic acid]  0.0563
37. COc1ccccc1OCC(O)COC(N)=O (stereo not drawn) [Methocarbamol]  0.0551
38. O=[N+]([O-])c1cccc2c(Br)n[nH]c12 [Bromo-7-nitroindazole [3-Bromo-7-nitroindazole]]  0.0548
39. COc1ccc(CCN(C)CCCC(C#N)(c2ccc(OC)c(OC)c2)C(C)C)cc1OC.Cl (stereo not drawn) [Verapamyl hydrochloride]  0.0534
40. CNCCC=C1c2ccccc2CCc2ccccc21.Cl [Nortriptyline hydrochloride]  0.0533
41. CNCCC(Oc1ccccc1OC)c1ccccc1.Cl (stereo not drawn) [Nisoxetine hydrochloride]  0.0525
42. CCOC(=O)n1ccn(C)c1=S [Carbimazole]  0.0518
43. COc1ccc2c(c1)c(CC(=O)N1CCOCC1)c(C)n2C(=O)c1ccc(Cl)cc1  0.0513 ± 0.01
44. CCCCNc1c(C(=O)OCC)c(C)nc2c1cnn2CC.Cl [Tracazolate hydrochloride]  0.0505
45. Cc1ccc(Cl)c(Nc2ccccc2C(=O)[O-])c1Cl.O.[Na+] [Meclofenamic acid sodium salt monohydrate]  0.0498
46. C[C@]12CCC(=O)C=C1CC[C@@H]1[C@@H]2[C@@H](O)C[C@@]2(C)[C@H]1CC[C@]2(O)C(=O)CO [Hydrocortisone base]  0.049
47. CCCCCCCCCCCCCCCCCCCCCCC(=O)O [Tricosanoic acid]  0.0481
48. Clc1ccc(C(Cn2ccnc2)OCc2csc3c(Cl)cccc23)c(Cl)c1.O=[N+]([O-])O (stereo not drawn) [Sertaconazole nitrate]  0.0474
49. COc1cc2nc(N3CCN(C(=O)C4CCCO4)CC3)nc(N)c2cc1OC.Cl (stereo not drawn) [Terazosin hydrochloride]  0.0471
50. CC/C=C\C/C=C\C/C=C\C/C=C\C/C=C\CCCC(=O)O  0.047
51. COc1cc(C(=O)OCCCN2CCCN(CCCOC(=O)c3cc(OC)c(OC)c(OC)c3)CC2)cc(OC)c1OC.Cl.Cl [Dilazep dihydrochloride]  0.0467
52. CC/C=C/C/C=C/C/C=C/CCCCCCCCCC(=O)O [Eicosatrienoic acid (20:3 N-3)]  0.0456
53. CC(C)Cc1ccc([C@H](C)C(=O)O)cc1 [S-(+)-ibuprofen]  0.0447
54. CCN(CC)C(=O)N1CCN(C)CC1.O=C(O)CC(O)(CC(=O)O)C(=O)O [Diethylcarbamazine citrate]  0.0418
55. O=C1Cc2c([nH]c3ccc(Br)cc23)-c2ccccc2N1  0.0413
56. O=C(O)c1cc(N(Cc2ccccc2O)Cc2cc(O)ccc2O)ccc1O  0.0412
57. N=C(N)NCC1COC2(CCCCC2)O1.N=C(N)NCC1COC2(CCCCC2)O1.O=S(=O)(O)O (stereo not drawn) [Guanadrel sulfate]  0.041
58. CCCCCCCC/C=C\CCCCCCCC(=O)OC[C@@H](O)COP(=O)(O)O [Lysophosphatidic acid]  0.0399
59. CCCCCCCC/C=C\CCCCCCCC(=O)OC[C@@H](O)COP(=O)(O)O  0.039
60. CC(C)(Oc1ccc(C2CC2(Cl)Cl)cc1)C(=O)O (stereo not drawn) [Ciprofibrate]  0.0359
61. COC(=O)[C@H]1[C@H]2C[C@H]3c4[nH]c5ccccc5c4CCN3C[C@@H]2CC[C@@H]1O.Cl [Corynanthine hydrochloride]  0.0351
62. Cc1c(OCC(F)(F)F)ccnc1CS(=O)c1nc2ccccc2[nH]1 (stereo not drawn) [Lansoprazole]  0.0343
63. NC(=O)c1ncn([C@@H]2O[C@H](CO)[C@@H](O)[C@H]2O)n1 [Ribavirin]  0.033
64. Cc1nccn1CC1CCc2c(c3ccccc3n2C)C1=O.Cl (stereo not drawn) [Ondansetron Hydrochloride]  0.03
65. CS(=O)c1ccc(-c2nc(-c3ccc(F)cc3)c(-c3ccncc3)[nH]2)cc1 (stereo not drawn)  0.023
66. C[C@]12CC[C@@H]3c4ccc(O)cc4CC[C@H]3[C@@H]1CCC2=O [Estrone]  0.0194

With `CCCNC(=O)[C@H]1O[C@@H]1C(=O)N[C@H](C(=O)N1CCC[C@H]1C(=O)OC)C(C)CC` (stereo partly drawn) the “fraction of GFP-LC3-positive cells” value was 0.399 and 0.352.
In the case of `CN(C)CCCn1cc(C2=C(c3c[nH]c4ccccc34)C(=O)NC2=O)c2ccccc21`, the “fraction of GFP-LC3-positive cells” value is reported as 0.0883 and 0.0921.
